tested on: Pseudomonas aeruginosa PA14 wild type; assay: respiration area under curve with compound as sole nitrogen source, 24 h (OmniLog AUC (arbitrary units)); higher = more respiration / better utilisation as nitrogen source, active = 2000 or more; conditions: plate: PM8
Description: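 Biolog Phenotype MicroArray plates PM6-PM8: each di/tripeptide is the sole nitrogen source (IF-0 medium with succinate/ferric citrate and dye mix A). Tetrazolium reduction was read in the OmniLog every 15 min for 24 h at 37°C and summarised as area under the respiration curve (arbitrary units). The paper counts values below 2000 as no respiration and above 8000 as solid respiration. Replicate datasets are averaged.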

| Compound | respiration area under curve |
| --- | --- |
| N[C@@H](Cc1ccc(O)cc1)C(=O)NCC(=O)NCC(=O)O | 11300 (active) |

— the supplement of paper PMC4206461
